According to the supplement of paper PMC6805474:

Columns and labels:
[1] = test system: Schistosoma mansoni schistosomula (LE); assay: XTT viability relative to DMSO control; higher = more viable (less active); conditions: 72 h; 10 µM
Procedure: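 XTT/PMS was then added for a further 24 h (72 h total) and A450 was read. % viability = (sample - heat-killed control)/(DMSO control - heat-killed control) x 100, from duplicate wells in two independent experiments.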

[2] = test system: Schistosoma mansoni schistosomula (NMRI); assay: phenotypic severity score (0-4); higher = more antischistosomal effect, active = 2 or more; conditions: 10 µM
[3] = test system: Schistosoma mansoni schistosomula (Liberian); assay: drug effect (1 - score/DMSO control score) (fraction); higher = more antischistosomal effect, active = 0.5 or more; extreme values may be limits of the assay; conditions: 10 µM
Summary of the method: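 Schistosomula of the Liberian strain of Schistosoma mansoni were mechanically transformed from cercariae, pre-incubated for at least 12 h, and placed at 50 per well in flat-bottom 96-well plates with Medium 199 containing 5% FCS. Compounds were tested in duplicate at 10 µM at 37 °C and 5% CO2, alongside wells holding 0.1% DMSO. Parasites were scored visually at 10× after 24, 48 and 72 h on a quarter-point scale running from 3 (normal) to 0 (dead). Drug effect came from the mean test-well score relative to the mean DMSO-well score, with negative values set to zero and plates accepted only when the DMSO wells averaged at least 2.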
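Wherever phenotypic severity score (0-4) is given: visual microscopic scoring of shape, motility and density changes versus 0.5% DMSO solvent controls, one point per descriptor, degeneracy or death scored 4, mean of duplicate wells.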

COc1ccc(-c2cnc3ccc(NCc4ccc(S(N)(=O)=O)cc4)nn23)cn1
inactive: phenotypic severity score ([2]; 24 h) 0 | phenotypic severity score ([2]; 48 h) 0 | phenotypic severity score ([2]; 72 h) 0 | drug effect ([3]; 24 h) 0.15 | drug effect ([3]; 48 h) 0.222 | drug effect ([3]; 72 h) 0.312
125%: XTT viability [1]

Cc1ccc(-c2nc(CN(Cc3ccccn3)C(C)C)cs2)o1
84.4%: XTT viability [1]
inactive: phenotypic severity score ([2]; 24 h) 0 | phenotypic severity score ([2]; 48 h) 1 | phenotypic severity score ([2]; 72 h) 0 | drug effect ([3]; 24 h) 0.05 | drug effect ([3]; 48 h) 0.222 | drug effect ([3]; 72 h) 0.389

CCOc1ccccc1NC(C)C(=O)Nc1cc(C(F)(F)F)ccc1N1CCOCC1 (stereo unspecified)
inactive: phenotypic severity score ([2]; 24 h) 0 | phenotypic severity score ([2]; 48 h) 0 | phenotypic severity score ([2]; 72 h) 0 | drug effect ([3]; 24 h) 0.15 | drug effect ([3]; 48 h) 0.167 | drug effect ([3]; 72 h) 0.312
96%: XTT viability [1]

Cc1cc(NC(=O)c2ccc(S(=O)(=O)N(Cc3ccccc3)C(C)C)cc2)no1
inactive: phenotypic severity score ([2]; 24 h) 1 | phenotypic severity score ([2]; 48 h) 0 | phenotypic severity score ([2]; 72 h) 0 | drug effect ([3]; 24 h) 0.135 | drug effect ([3]; 48 h) 0.444 | drug effect ([3]; 72 h) 0.25
106%: XTT viability [1]

Cc1cc(C)n(-c2ccc(NC(=O)C3CCN(Cc4cnc(C)s4)CC3)cc2)n1
inactive: phenotypic severity score ([2]; 24 h) 0 | phenotypic severity score ([2]; 48 h) 0 | phenotypic severity score ([2]; 72 h) 0 | drug effect ([3]; 24 h) 0.1 | drug effect ([3]; 48 h) 0.135 | drug effect ([3]; 72 h) 0.152
135%: XTT viability [1]

Clc1ccc(Cl)c(CO[C@H]2CCCC[C@@H]2n2ccnc2)c1
inactive: phenotypic severity score ([2]; 24 h) 0 | phenotypic severity score ([2]; 48 h) 0 | phenotypic severity score ([2]; 72 h) 0 | drug effect ([3]; 24 h) 0.2 | drug effect ([3]; 48 h) 0.167 | drug effect ([3]; 72 h) 0.25
109%: XTT viability [1]

CCn1cnc2c(Nc3cc(F)cc(F)c3)nc(C#N)nc21
inactive: drug effect ([3]; 24 h) 0.351
active: phenotypic severity score ([2]; 24 h) 4 | phenotypic severity score ([2]; 48 h) 4 | phenotypic severity score ([2]; 72 h) 4 | drug effect ([3]; 48 h) 0.889 | drug effect ([3]; 72 h) 0.75
97.7%: XTT viability [1]

FC(F)(F)c1ccc(N(c2cccnc2)C2CCN(c3ccc(C(F)(F)F)cn3)CC2)cc1
77.5%: XTT viability [1]
inactive: phenotypic severity score ([2]; 24 h) 0 | phenotypic severity score ([2]; 48 h) 0 | phenotypic severity score ([2]; 72 h) 1 | drug effect ([3]; 24 h) 0.2 | drug effect ([3]; 48 h) 0.222 | drug effect ([3]; 72 h) 0.312

Clc1cccc(CO[C@H]2CCc3ccccc3[C@@H]2n2ccnn2)c1
active: phenotypic severity score ([2]; 24 h) 3 | phenotypic severity score ([2]; 48 h) 4 | phenotypic severity score ([2]; 72 h) 4
inactive: drug effect ([3]; 24 h) < 0 | drug effect ([3]; 48 h) 0.1 | drug effect ([3]; 72 h) 0.158
80.7%: XTT viability [1]

Cc1ccc(S(=O)(=O)Nc2ccc(CN3CCN(C(=O)c4cccc(C#N)c4)CC3)cc2)cc1
inactive: phenotypic severity score ([2]; 24 h) 0 | phenotypic severity score ([2]; 48 h) 1 | phenotypic severity score ([2]; 72 h) 1 | drug effect ([3]; 24 h) 0.05 | drug effect ([3]; 48 h) 0.0556 | drug effect ([3]; 72 h) 0.0625
131%: XTT viability [1]

O=[N+]([O-])c1cn2c(n1)OC[C@@H](OCc1ccc(OC(F)(F)F)cc1)C2
inactive: phenotypic severity score ([2]; 24 h) 0 | phenotypic severity score ([2]; 48 h) 0 | phenotypic severity score ([2]; 72 h) 0 | drug effect ([3]; 24 h) 0.2 | drug effect ([3]; 48 h) 0.167 | drug effect ([3]; 72 h) 0.312
158%: XTT viability [1]

C[C@H]1c2cccc(O)c2C(=O)C2=C(O)[C@]3(O)C(=O)C(C(N)=O)=C(O)[C@@H](N(C)C)[C@@H]3[C@@H](O)[C@@H]21
inactive: phenotypic severity score ([2]; 24 h) 0 | phenotypic severity score ([2]; 48 h) 0 | phenotypic severity score ([2]; 72 h) 0 | drug effect ([3]; 24 h) 0.2 | drug effect ([3]; 48 h) 0.297 | drug effect ([3]; 72 h) 0.222
165%: XTT viability [1]

Cc1ccc(S(=O)(=O)N2CCN(C(=O)c3cc(-c4ccccc4)[nH]n3)CC2)cc1
82.6%: XTT viability [1]
active: phenotypic severity score ([2]; 24 h) 2 | phenotypic severity score ([2]; 48 h) 2 | drug effect ([3]; 48 h) 0.75 | drug effect ([3]; 72 h) 0.836
inactive: phenotypic severity score ([2]; 72 h) 1 | drug effect ([3]; 24 h) 0.455

O=C(Nc1ccc(N2CCNCC2)nc1)c1oc(-c2ccccc2)nc1C(F)(F)F
active: drug effect ([3]; 72 h) 0.625
inactive: phenotypic severity score ([2]; 24 h) 0 | phenotypic severity score ([2]; 48 h) 0 | phenotypic severity score ([2]; 72 h) 0 | drug effect ([3]; 24 h) 0.0811 | drug effect ([3]; 48 h) 0.389
69.7%: XTT viability [1]

O=C(NCCc1ccn(-c2ccccc2)n1)C1CCCCC1
inactive: phenotypic severity score ([2]; 24 h) 0 | phenotypic severity score ([2]; 48 h) 0 | phenotypic severity score ([2]; 72 h) 0 | drug effect ([3]; 24 h) 0.136 | drug effect ([3]; 48 h) < 0 | drug effect ([3]; 72 h) 0.0526
74.1%: XTT viability [1]

CCc1nc2ccccc2n1CC(O)COc1cc(C)ccc1Cl (stereo unspecified)
inactive: phenotypic severity score ([2]; 24 h) 0 | phenotypic severity score ([2]; 48 h) 0 | phenotypic severity score ([2]; 72 h) 0 | drug effect ([3]; 24 h) 0.0909 | drug effect ([3]; 48 h) 0.25 | drug effect ([3]; 72 h) 0.236
106%: XTT viability [1]

COc1ccc(-c2cnc3ccc(N4CCCC4)nn23)cc1OC
active: phenotypic severity score ([2]; 24 h) 2 | phenotypic severity score ([2]; 48 h) 4 | phenotypic severity score ([2]; 72 h) 4 | drug effect ([3]; 24 h) 0.784 | drug effect ([3]; 48 h) 0.944 | drug effect ([3]; 72 h) 1
60.5%: XTT viability [1]

CC(C)(C)C1CCC(CC2=C(O)C(=O)c3ccccc3C2=O)CC1 (stereo unspecified)
71.7%: XTT viability [1]
inactive: drug effect ([3]; 24 h) 0.2 | drug effect ([3]; 48 h) 0.189 | drug effect ([3]; 72 h) 0.278
active: phenotypic severity score ([2]; 24 h) 3 | phenotypic severity score ([2]; 48 h) 2 | phenotypic severity score ([2]; 72 h) 2
